Test results from PubChem BioAssay (NCI).
This is part of a sample that, as a whole, favours compounds with a hit. Of some 83,000 tested, about 20% had one in any assay.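 For each line, cells grew in 96-well plates with the test compound present at a single concentration for 48 hours.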 Active and inactive are the calls of the source. Rule for the calls: active = growth percent below 10; inactive = the rest.

How the values were obtained:
Assay in all cases: NCI-60 one-dose screen, 48 h (100 = growth as untreated, 0 = no growth, -100 = all killed)
Conditions in all cases: 10 µM
NCI-H23 lung = tested on: NCI-H23 lung
NCI-H226 lung = tested on: NCI-H226 lung
NCI-H322M lung = tested on: NCI-H322M lung
HOP-62 NSCLC = tested on: HOP-62 NSCLC
NCI-H460 lung = tested on: NCI-H460 lung
NCI-H522 lung = tested on: NCI-H522 lung
A549/ATCC NSCLC = tested on: A549/ATCC NSCLC
786-0 renal = tested on: 786-0 renal
COLO 205 colon = tested on: COLO 205 colon

Measured: growth

O=C(Nc1cccc(NC(=O)Nc2cc(C(F)(F)F)ccc2Cl)c1)Nc1cc(C(F)(F)F)ccc1Cl
inactive: NCI-H23 lung 20.4% | NCI-H226 lung 34.3% | NCI-H322M lung 38% | HOP-62 NSCLC 21.8% | A549/ATCC NSCLC 11.6% | 786-0 renal 51.7%
active: NCI-H460 lung 4.58% | NCI-H522 lung -27.7% | COLO 205 colon 1.37%

Oc1ccc(O)cc1
inactive: NCI-H23 lung 96.3% | NCI-H226 lung 110% | NCI-H322M lung 106% | HOP-62 NSCLC 106% | NCI-H460 lung 113% | 786-0 renal 114% | COLO 205 colon 112%
active: NCI-H522 lung -40.8%

COC(=O)c1cccnc1
inactive: NCI-H23 lung 95.6% | NCI-H226 lung 98% | NCI-H322M lung 106% | HOP-62 NSCLC 99.4% | NCI-H460 lung 105% | NCI-H522 lung 78.2% | A549/ATCC NSCLC 91.9% | 786-0 renal 87.1% | COLO 205 colon 95.3%

O=C(N/N=C/c1ccccc1O)Nc1nn[nH]n1
inactive: NCI-H23 lung 106% | NCI-H226 lung 96.4% | NCI-H322M lung 97% | HOP-62 NSCLC 111% | NCI-H460 lung 102% | NCI-H522 lung 95.4% | A549/ATCC NSCLC 108% | 786-0 renal 108% | COLO 205 colon 109%

O=[N+]([O-])c1ccc(O)c(S(=O)(=O)O)c1
inactive: NCI-H23 lung 103% | NCI-H226 lung 102% | NCI-H322M lung 126% | HOP-62 NSCLC 101% | NCI-H460 lung 109% | NCI-H522 lung 104% | A549/ATCC NSCLC 106% | 786-0 renal 104% | COLO 205 colon 122%

N#C/C(=C\c1cc(O)c(O)c(O)c1)C(N)=O
inactive: NCI-H23 lung 102% | NCI-H226 lung 108% | NCI-H322M lung 110% | HOP-62 NSCLC 97.2% | NCI-H460 lung 110% | NCI-H522 lung 76.5% | A549/ATCC NSCLC 105% | 786-0 renal 94.6% | COLO 205 colon 104%

O=c1[nH]cc(Cl)cc1O
inactive: NCI-H23 lung 96.4% | NCI-H226 lung 95.5% | NCI-H322M lung 97.1% | HOP-62 NSCLC 103% | NCI-H460 lung 94.1% | NCI-H522 lung 60.7% | A549/ATCC NSCLC 75.2% | 786-0 renal 101% | COLO 205 colon 112%

CC1CCCC(CC(N)=O)CC1 (stereo unspecified)
inactive: NCI-H23 lung 102% | NCI-H226 lung 98.7% | NCI-H322M lung 112% | HOP-62 NSCLC 94.9% | NCI-H460 lung 98.8% | NCI-H522 lung 88.1% | A549/ATCC NSCLC 92.8% | 786-0 renal 110% | COLO 205 colon 107%

NCCC(=O)c1ccc(Cl)cc1
inactive: NCI-H23 lung 99.8% | NCI-H226 lung 112% | NCI-H322M lung 102% | HOP-62 NSCLC 91% | NCI-H460 lung 107% | NCI-H522 lung 100% | A549/ATCC NSCLC 111% | 786-0 renal 105% | COLO 205 colon 106%

COc1ccc(Oc2c(I)cc(CC(NC(C)=O)C(=O)O)cc2I)cc1 (stereo unspecified)
inactive: NCI-H23 lung 61.9% | NCI-H226 lung 73% | NCI-H322M lung 102% | HOP-62 NSCLC 80.9% | NCI-H460 lung 104% | NCI-H522 lung 103% | A549/ATCC NSCLC 87.3% | 786-0 renal 71.7% | COLO 205 colon 108%

O=C(O)C(Cc1ccccc1)C(=O)O
inactive: NCI-H23 lung 95.1% | NCI-H226 lung 95.5% | NCI-H322M lung 105% | HOP-62 NSCLC 118% | NCI-H460 lung 101% | NCI-H522 lung 106% | A549/ATCC NSCLC 103% | 786-0 renal 99.4% | COLO 205 colon 110%

CCc1ccc(/C(C#N)=C/C=C/c2ccccc2)cc1
inactive: NCI-H23 lung 33.4% | NCI-H226 lung 67.3% | NCI-H322M lung 32.7% | HOP-62 NSCLC 34.4% | NCI-H460 lung 13.7% | A549/ATCC NSCLC 28.7% | 786-0 renal 63.2%
active: NCI-H522 lung -39.4% | COLO 205 colon -15%

CCOC(=O)C(=O)C=P(c1ccccc1)(c1ccccc1)c1ccccc1
inactive: NCI-H23 lung 99.4% | NCI-H226 lung 108% | NCI-H322M lung 98.2% | HOP-62 NSCLC 98.1% | NCI-H460 lung 103% | NCI-H522 lung 90.1% | A549/ATCC NSCLC 100% | 786-0 renal 101% | COLO 205 colon 110%

Cc1ccc(C)n1-c1ccsc1C(=O)NNC(=O)C(Cl)Cl
inactive: NCI-H23 lung 98.4% | NCI-H226 lung 93% | NCI-H322M lung 98.6% | HOP-62 NSCLC 96.6% | NCI-H460 lung 104% | NCI-H522 lung 91.9% | A549/ATCC NSCLC 102% | 786-0 renal 101% | COLO 205 colon 120%

CC(C)OC(=O)c1cc(NC(=S)OC(C)C)ccc1Cl
inactive: NCI-H23 lung 79.7% | NCI-H226 lung 86.6% | NCI-H322M lung 85.8% | HOP-62 NSCLC 91.5% | NCI-H460 lung 108% | NCI-H522 lung 77.4% | A549/ATCC NSCLC 70.6% | 786-0 renal 82.2% | COLO 205 colon 102%

S=c1[nH]ccn1-c1ccccc1Cl
active: NCI-H522 lung -30.9%
inactive: NCI-H23 lung 112% | NCI-H226 lung 113% | NCI-H322M lung 133% | HOP-62 NSCLC 112% | NCI-H460 lung 117% | A549/ATCC NSCLC 53.8% | 786-0 renal 109% | COLO 205 colon 117%

Cc1ccc(Cl)cc1N1C(=O)CC(Sc2ccccc2N)C1=O (stereo unspecified)
inactive: NCI-H23 lung 101% | NCI-H226 lung 103% | NCI-H322M lung 127% | HOP-62 NSCLC 94.2% | NCI-H460 lung 111% | NCI-H522 lung 97% | A549/ATCC NSCLC 88.6% | 786-0 renal 106% | COLO 205 colon 110%

CSC[C@H](NC(=O)COc1cccc2cnccc12)C(=O)NC(Cc1ccccc1)C(O)C(=O)N1CSC[C@H]1C(=O)NC(C)(C)C (stereo partly specified)
inactive: NCI-H23 lung 106% | NCI-H226 lung 105% | NCI-H322M lung 95.7% | HOP-62 NSCLC 110% | NCI-H460 lung 125% | NCI-H522 lung 72.3% | A549/ATCC NSCLC 110% | 786-0 renal 80.3% | COLO 205 colon 106%

CC1(O)CCCCC1O (stereo unspecified)
inactive: NCI-H23 lung 103% | NCI-H226 lung 104% | NCI-H322M lung 104% | HOP-62 NSCLC 95.9% | NCI-H460 lung 109% | NCI-H522 lung 91.8% | 786-0 renal 102% | COLO 205 colon 108%

CC1(C)/C(=C\CO)C2CCC1C2 (stereo unspecified)
inactive: NCI-H23 lung 103% | NCI-H226 lung 98.1% | NCI-H322M lung 103% | HOP-62 NSCLC 96.8% | NCI-H460 lung 115% | NCI-H522 lung 88.8% | 786-0 renal 101% | COLO 205 colon 111%

COC(=O)Nc1nc2ccc(C(=O)c3ccc(F)cc3)cc2[nH]1
active: NCI-H460 lung 6% | NCI-H522 lung -52.1% | COLO 205 colon -37.7%
inactive: NCI-H23 lung 31.8% | NCI-H226 lung 145% | NCI-H322M lung 40.5% | HOP-62 NSCLC 33.1% | 786-0 renal 26.4%

Cc1ccccc1C1N=C2Oc3ccccc3C=C2C(=O)N1 (stereo unspecified)
active: NCI-H226 lung 3.49% | NCI-H522 lung -32.7% | COLO 205 colon 0.577%
inactive: NCI-H23 lung 48.7% | NCI-H322M lung 37.4% | HOP-62 NSCLC 33.3% | NCI-H460 lung 30.6% | A549/ATCC NSCLC 33.5% | 786-0 renal 37.8%

CN(C)C(=O)Oc1cccc([N+](C)(C)C)c1
inactive: NCI-H23 lung 109% | NCI-H226 lung 92.8% | NCI-H322M lung 129% | HOP-62 NSCLC 100% | NCI-H460 lung 113% | NCI-H522 lung 109% | 786-0 renal 116% | COLO 205 colon 109%

C#CC(C(C)C)N(CCO)CCCC (stereo unspecified)
inactive: NCI-H23 lung 120% | NCI-H226 lung 96.6% | NCI-H322M lung 107% | HOP-62 NSCLC 98.8% | NCI-H460 lung 101% | NCI-H522 lung 107% | A549/ATCC NSCLC 95.8% | 786-0 renal 108% | COLO 205 colon 108%

CC(=O)Nc1cccc(Cl)c1C
inactive: NCI-H23 lung 103% | NCI-H226 lung 102% | NCI-H322M lung 94% | HOP-62 NSCLC 100% | NCI-H460 lung 106% | NCI-H522 lung 87.7% | A549/ATCC NSCLC 88.2% | 786-0 renal 96.5% | COLO 205 colon 107%

COc1ccccc1NC(=O)c1cc2cc(Br)ccc2cc1O
inactive: NCI-H322M lung 22.6% | 786-0 renal 14.1% | COLO 205 colon 50.8%
active: NCI-H23 lung 4.53% | NCI-H226 lung 8.51% | HOP-62 NSCLC 6.34% | NCI-H460 lung 2.06% | NCI-H522 lung -24.5%

Cc1cc(C(O)(c2ccc(Nc3ccccc3)cc2)c2ccc(Nc3ccc(S(=O)(=O)O)cc3)cc2)ccc1N (stereo unspecified)
active: NCI-H23 lung 8.07% | NCI-H460 lung -39.3% | NCI-H522 lung -45.8% | 786-0 renal -1.27% | COLO 205 colon -71%
inactive: NCI-H226 lung 28.9% | NCI-H322M lung 25% | HOP-62 NSCLC 53.5%

CC(C)=NNc1ccc([N+](=O)[O-])cc1[N+](=O)[O-]
inactive: NCI-H23 lung 95.5% | NCI-H226 lung 98.3% | NCI-H322M lung 87.9% | HOP-62 NSCLC 87.9% | NCI-H460 lung 88.1% | NCI-H522 lung 82.1% | A549/ATCC NSCLC 83.2% | 786-0 renal 93.8% | COLO 205 colon 84.9%

COc1cc(-c2ccc(NC(=O)NC3CC3)c(OC)c2)ccc1NC(=O)NC1CC1
active: NCI-H522 lung -10.3%
inactive: NCI-H23 lung 98.3% | NCI-H226 lung 102% | NCI-H322M lung 110% | HOP-62 NSCLC 101% | NCI-H460 lung 16.2% | A549/ATCC NSCLC 26.8% | 786-0 renal 74% | COLO 205 colon 103%

S=c1sc2ccccc2n1CN1CCCCC1
inactive: NCI-H23 lung 95.9% | NCI-H226 lung 92.9% | NCI-H322M lung 99.1% | HOP-62 NSCLC 89.7% | NCI-H460 lung 102% | NCI-H522 lung 82.3% | A549/ATCC NSCLC 99.2% | 786-0 renal 105% | COLO 205 colon 103%

Nc1ccc(N=Nc2ccc(O)cc2)c(N)n1
inactive: NCI-H23 lung 91.2% | NCI-H226 lung 75.8% | NCI-H322M lung 97.4% | HOP-62 NSCLC 99.7% | NCI-H460 lung 84.1% | NCI-H522 lung 47% | A549/ATCC NSCLC 69.2% | 786-0 renal 65.3% | COLO 205 colon 109%

C#Cc1cccc(NC(=O)c2ccc(Cl)cc2Cl)c1
inactive: NCI-H23 lung 102% | NCI-H226 lung 104% | NCI-H322M lung 98.3% | HOP-62 NSCLC 108% | NCI-H460 lung 105% | NCI-H522 lung 74.4% | A549/ATCC NSCLC 48.7% | 786-0 renal 99.9% | COLO 205 colon 128%
